In PubChem BioAssay AID1159580 (chemical genetic matrix, 2015):
The whole screen tested about 5,500 compounds, of which about 2,000 (36%) were called active. About 18% were inconclusive and are not listed. Rule as the data show it: active = normalized growth mostly below about 0.91 (no sharp cut-off); inconclusive = no clear call, values can overlap the other calls; inactive = mostly above about 0.92. The list shows a part of the results.

Experiment: chemical genetic growth profiling, strain panel (AID 1159580);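 also: tested at 20 µM; growth read once vehicle control cultures reached saturation at 30 °C; 1 = growth at the plate median or of vehicle wells; lower values mean less growth of the strain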
Conditions: S. cerevisiae deletion strains, growth OD

Measured: normalized growth

COc1ccc(C(c2ccc(OC)cc2)C(Cl)(Cl)Cl)cc1
inactive: locus YAL013W, strain DEP1, active compounds read low 1 | locus YAL021C, strain ccr4, active compounds read low 0.989 | locus YAL026C, strain drs2, active compounds read low 1.01 | locus YAL030W, strain snc1, active compounds read low 1.02 | locus YBL061C, strain skt5, active compounds read low 1.01 | locus YBR009C, strain hhf1, active compounds read low 1.01 | locus YBR021W, strain FUR4, active compounds read low 0.974 | locus YBR023C, strain chs3, active compounds read low 0.998 | locus YBR171W, strain sec66, active compounds read low 1 | locus YBR229C, strain ROT2, active compounds read low 0.997 | locus YBR231C, strain swc5, active compounds read low 1.01 | locus YBR279W, strain paf1, active compounds read low 1.02 | locus YCL011C, strain gbp2, active compounds read low 1.02 | locus YCL016C, strain dcc1, active compounds read low 1.01 | locus YCL029C, strain bik1, active compounds read low 0.981 | locus YCL061C, strain MRC1, active compounds read low 1.01 | locus YCL069W, strain vba3, active compounds read low 1.02 | locus YCR088W, strain abp1, active compounds read low 1.01 | locus YDL005C, strain med2, active compounds read low 1.01 | locus YDL035C, strain GPR1, active compounds read low 0.999 | locus YDL040C, strain nat1, active compounds read low 1.02 | locus YDL074C, strain BRE1, active compounds read low 0.986 | locus YDL101C, strain DUN1, active compounds read low 0.996 | locus YDL134C, strain PPH21, active compounds read low 1 | locus YDL185W, strain tfp1, active compounds read low 0.981 | locus YDL192W, strain arf1, active compounds read low 0.992 | locus YDR001C, strain nth1, active compounds read low 1.01 | locus YDR069C, strain doa4, active compounds read low 0.992 | locus YDR101C, strain arx1, active compounds read low 0.995 | locus YDR137W, strain rgp1, active compounds read low 0.959 | locus YDR150W, strain NUM1, active compounds read low 1 | locus YDR159W, strain sac3, active compounds read low 0.972 | locus YDR162C, strain NBP2, active compounds read low 1.01 | locus YDR195W, strain ref2 1.07 | locus YDR297W, strain sur2, active compounds read low 1 | locus YDR318W, strain mcm21, active compounds read low 0.996 | locus YDR334W, strain swr1, active compounds read low 1.03 | locus YDR335W, strain msn5, active compounds read low 1.01 | locus YDR388W, active compounds read low 0.988 | locus YDR392W, strain spt3, active compounds read low 0.957 | locus YDR502C, strain sam2, active compounds read low 0.989 | locus YEL003W, strain gim4, active compounds read low 0.994 | locus YEL037C, strain rad23, active compounds read low 1.01 | locus YEL061C, strain CIN8 (second series), active compounds read low 1.01 | locus YEL061C, strain CIN8, active compounds read low 0.995 | locus YER015W, strain faa2, active compounds read low 0.984 | locus YER016W, strain bim1, active compounds read low 1.02 | locus YER110C, active compounds read low 0.984 | locus YER111C, strain swi4, active compounds read low 1.01 | locus YER155C, strain BEM2 (second series), active compounds read low 1 | locus YER155C, strain BEM2, active compounds read low 0.989 | locus YER167W, strain BCK2, active compounds read low 0.996 | locus YFR010W, strain ubp6, active compounds read low 1.01 | locus YGL078C, strain dbp3, active compounds read low 0.991 | locus YGL086W, strain mad1, active compounds read low 1.02 | locus YGL167C, strain pmr1, active compounds read low 1.01 | locus YGL173C, strain kem1, active compounds read low 1 | locus YGL227W, strain vid30, active compounds read low 1.01 | locus YGL240W, strain doc1, active compounds read low 1.02 | locus YGL248W, strain PDE1, active compounds read low 0.987 | locus YGL253W, strain hxk2, active compounds read low 0.997 | locus YGR078C, strain PAC10, active compounds read low 1.01 | locus YGR135W, strain pre9, active compounds read low 0.994 | locus YGR229C, strain SMI1, active compounds read low 1 | locus YGR252W, strain gcn5, active compounds read low 0.947 | locus YHR013C, strain ard1, active compounds read low 0.949 | locus YHR027C, strain rpn1, active compounds read low 1 | locus YHR030C, strain SLT2, active compounds read low 1 | locus YHR079C, strain IRE1 (second series), active compounds read low 0.979 | locus YHR094C, strain hxt1, active compounds read low 0.994 | locus YHR129C, strain ARP1, active compounds read low 1 | locus YHR142W, strain chs7, active compounds read low 0.988 | locus YHR200W, strain rpn10, active compounds read low 0.985 | locus YIL066C, strain RNR3, active compounds read low 0.977 | locus YIL073C, strain SPO22, active compounds read low 0.952 | locus YIL125W, strain kgd1, active compounds read low 0.996 | locus YIR030C, strain dcg1, active compounds read low 0.998 | locus YJL092W, strain hpr5, active compounds read low 1.01 | locus YJL095W, strain BCK1 (second series), active compounds read low 1.02 | locus YJL095W, strain BCK1, active compounds read low 1.03 | locus YJL115W, strain asf1, active compounds read low 1.01 | locus YJL134W, strain LCB3, active compounds read low 0.989 | locus YJL154C, strain vps35, active compounds read low 1.01 | locus YJL164C, strain tpk1, active compounds read low 0.988 | locus YJL166W, strain qcr8, active compounds read low 0.992 | locus YJL168C, strain set2, active compounds read low 0.989 | locus YJL187C, strain SWE1 (second series), active compounds read low 0.997 | locus YJL187C, strain SWE1, active compounds read low 1.03
active: locus YJL129C, strain trk1, active compounds read low 0.847
